From PubChem
TDP1 cell CPT: DT40-hTDP1 cell growth loss with CPT; chicken DT40 Tdp1-/-;hTDP1 cells + 20 nM CPT, ATP luminescence, 48 h; Potency, µM (doses to about 46.2 µM), inactives show top-dose activity change, negative = growth inhibition, usual class: inhibitors; actives 12% (n = 420,000); also: potency is read from the fitted curve at half-maximal effect; nearly all actives have a fitted effect of over 55% in size
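Chicken DT40 Tdp1-/- cells complemented with human TDP1, 400 cells/well, exposed to compounds plus 20 nM camptothecin for at least 48 h at 37 C; viability read as ATP content by CellTiter-Glo luminescence.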
TDP1 block: blocks human tyrosyl-DNA phosphodiesterase 1; Q9NUW8; recombinant TDP1, AlphaScreen DNA substrate cleavage; Potency, µM (series often up to 130 µM), for inactives: at the highest dose activity change, negative = inhibition, hits mostly inhibitors; actives 0.28% (n = 350,000); AID 485290; also: potency is read from the fitted curve at half-maximal effect; nearly all actives have a fitted effect of over 40% in size
Target sequence (Q9NUW8 whole entry, looked up): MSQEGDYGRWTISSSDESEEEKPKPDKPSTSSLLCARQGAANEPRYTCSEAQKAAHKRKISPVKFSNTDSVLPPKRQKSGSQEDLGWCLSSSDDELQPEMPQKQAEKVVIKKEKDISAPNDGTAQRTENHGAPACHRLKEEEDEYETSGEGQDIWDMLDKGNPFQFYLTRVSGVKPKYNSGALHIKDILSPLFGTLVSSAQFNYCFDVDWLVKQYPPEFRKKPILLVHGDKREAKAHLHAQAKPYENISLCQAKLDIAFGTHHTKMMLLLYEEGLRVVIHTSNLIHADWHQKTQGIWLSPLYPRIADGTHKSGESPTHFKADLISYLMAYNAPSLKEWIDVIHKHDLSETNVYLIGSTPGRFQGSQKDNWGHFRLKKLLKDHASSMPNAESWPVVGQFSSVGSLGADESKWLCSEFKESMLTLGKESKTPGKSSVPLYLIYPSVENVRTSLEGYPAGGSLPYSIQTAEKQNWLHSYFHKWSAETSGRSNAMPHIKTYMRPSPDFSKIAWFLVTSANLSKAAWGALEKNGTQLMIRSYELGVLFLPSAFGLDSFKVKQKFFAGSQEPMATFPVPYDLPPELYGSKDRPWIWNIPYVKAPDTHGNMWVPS
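Tdp1 1 nM final; 15 min RT w/ cpd; substrate 15 nM, 5 min; beads 10 ug/ml, 10 min; AlphaScreen read. Neg ctrl: no enzyme.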
IL-1B inflam inh: inflammasome signaling inhibition, IL-1 beta readout; THP-1 LPS/ATP IL-1B secretion, AlphaLISA, 16 h; active compounds read low; activity change, % at 57.5 µM; actives 4.7% (n = 360,000); AID 743279; in the data active = activity change below about -50%; inconclusive = mostly about -30% to -49%
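Secreted IL-1B measured by AlphaLISA bead assay after 16 h compound exposure of THP-1 cells; compounds (final up to 57.5 uM) added 1 h before LPS (250 ng/mL) and ATP (1.25 mM) stimulation; lower signal means less secretion.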
CtBP-E1A blk: blocks the CtBP interaction with E1A; AlphaScreen GST-E1A/His-CtBP binding, 1536-well; active compounds read low; activity change, % (no concentration beside the values); actives 0.49% (n = 340,000); in the data active = activity change below about -65%; inconclusive = mostly about -30% to -63%
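In 5 uL wells, 23 nL compound meets equimolar GST-E1A and His-CtBP (5X stock 125 nM each) for 2 h, 37 °C. Beads (5X, 50 ug/mL) then 1 h, 37 °C, dark.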
DT40 TDP1 no CPT: qHTS for Inhibitors of human tyrosyl-DNA phosphodiesterase 1 (TDP1): qHTS in cells in absence of CPT; DT40 Tdp1-/- hTDP1 cells, no CPT, ATP luminescence, 48 h; Potency, µM (doses to about 46.2 µM), without a hit: at the highest dose activity change, negative = growth inhibition, usual class: inhibitors; actives 15% (n = 420,000); AID 686978, 2013; also: potency is read from the fitted curve at half-maximal effect; nearly all actives have a fitted effect of over 55% in size
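Cells were dispensed at 400 per well, compounds added by pin tool, plates incubated ≥48 hr at 37 °C, then CellTiter-Glo added for 30 min at room temperature before luminescence reading. Line: DT40 Tdp1-/- complemented with hTDP1; camptothecin omitted.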
Six1-Eya2 inh: inhibitors of human Six1/Eya2 interaction; Q15475+O00167; AlphaScreen GST-Six1/His-Eya2 binding, biochemical; active compounds read low; activity change, % (test concentration not listed); actives 0.56% (n = 360,000); in the data active = activity change below about -65%; inconclusive = mostly about -30% to -63%
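AlphaScreen luminescence read after one hour at 37 °C in darkness. Pin-transferred compounds met GST-Six1 and His-Eya2 protein (5X stock 250 nM/500 nM) plus glutathione donor and Ni-chelate acceptor beads (5X, 50 ug/mL).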
Numbers without * were called inactive; ? = inconclusive; . = not tested or not shown; ! = repeats disagree; [ ] = dose if it differs, or a comment. This is a sample that favours compounds with a hit; in the whole collection about 18% have one here. Unless noted, calls follow the shape of the dose curve; as a rule, active = well fitted curve in the direction sought with a large enough effect; inconclusive = small, poorly fitted or top-dose-only effect, or another doubt; inactive = no such curve, though single readings can be large; an effect the other way counts as inactive or inconclusive. % is scaled to controls: 0 for no effect and ±100 for the full control effect.

SMILES | TDP1 cell CPT | TDP1 block | IL-1B inflam inh | CtBP-E1A blk | DT40 TDP1 no CPT | Six1-Eya2 inh
CCOc1ccc(OCC)c(NC(=O)CCC(=O)N2CCOc3ccccc32)c1 | 26µM* | 11% | . | . | 26µM* | .
COCCn1c(=NC(=O)CSC(C)=O)sc2cc(OC)ccc21 | ? | 2% | -21 | -5 | ? | 2
Nc1c2c(=O)[nH]c(O)cc2nn1-c1ccccc1 | -24% | . | 36 | -66* | ? | 7
COc1cc(/C=C(/C#N)c2nc3ccccc3c(=O)[nH]2)ccc1O | -18% | -5% | -4 | 21 | -24% | 10
CC(=O)c1cc2cccc(OC3(C)CCN(Cc4ccc5ccccc5c4)C3)c2o1 (stereo not given) | 18µM* | . | -3 | -17 | ? | -21
COc1cccc(C(=O)N2C(C(C)C)COc3cc(Br)ccc3S2(=O)=O)c1 (stereo not given) | 26µM* | . | 65 | 4 | 23µM* | 5
Cc1cccc(Cn2c(SCc3ccc(C(=O)NCc4ccccc4F)cc3)nc3ccncc32)c1 | ? | 2% | . | . | 23µM* | .
Cc1c(C(=O)NCCc2ccccc2)oc2ccc(S(=O)(=O)N3CCOCC3)cc12 | -24% | 3% | -4 | -2 | ? | 1
COc1ccc(C2=NS(=O)(=O)N(C)C(C(=O)Nc3ccc(C)cc3)=C2)cc1 | ? | . | -24 | -1 | 21µM* | -21
Cc1cc(C)cc(N=C2NC(=O)/C(=C/c3cccs3)S2)c1 | ? | 3% | 9 | . | 13µM* | -5
O=C1NC(Cc2ccccc2)c2nc3ccc(F)cc3c(=O)n2-c2ncccc21 (stereo not given) | ? | . | -6 | -2 | 21µM* | 14
Cc1ccc(N(C)S(=O)(=O)c2nnc(NC(=O)C3CCCCC3)s2)cc1 | 4% | 0% | . | . | -11% | .
CCOC(=O)N1CCN(C(=O)COc2cccc3c2CCN(Cc2ccccc2F)C3=O)CC1 | 21µM* | 3% | -5 | 5 | 15µM* | 4
COc1cccc(CN(C)C(=O)c2cc(-c3ccc(F)cc3)nc3ccccc23)c1 | 21µM* | -6% | -29 | 3 | 21µM* | 1
CCSC1=C(C#N)C(c2ccc(C)s2)CC(=O)N1 (stereo not given) | -22% | 3% | 13 | 0 | -12% | 1
COc1ccc(-c2noc(CCC(=O)NCC3CCCO3)n2)cc1 (stereo not given) | 8% | 0% | 27 | 11 | -2% | 8
NC(=O)c1cccn1Cc1ccccc1Cl | ? | 6% | 1 | 13 | ? | 1
O=C(c1ccc2ccccc2c1)c1cccc(F)c1C(=O)O | 27% | . | 12 | -5 | -10% | 0
COc1ccc(C(=O)OC(C)C(=O)Nc2cc(C(F)(F)F)ccc2Cl)c(OC)c1OC (stereo not given) | 5.8µM* | -3% | 4 | 21 | 16µM* | 26
CCc1ccc(OCCNC(=O)c2ccccc2SCc2ccc(F)cc2)cc1 | ? | 2% | 13 | 5 | 26µM* | 10
Cc1cccn2c(=O)c(C(=O)NCCCN3CC(C)CC(C)C3)c(O)nc12 (stereo not given) | 14% | -1% | -3 | 3 | -18% | -6
Cc1ccc(CN2CCC(=O)N(Cc3ccccn3)CC2)c(C)c1 | -4% | . | . | . | -7% | .
O=S(=O)(NCc1ccco1)c1cnc(Cl)c(Br)c1 | -4% | -3% | . | -19 | 5% | 4
CCOC(=O)N1CCN(C2CC(=O)N(c3ccc(F)cc3)C2=O)CC1 (stereo not given) | -1% | 0% | 16 | 3 | -15% | 4
COc1ccccc1CNC(=O)CCn1c(=O)c2ccccc2n(CC(=O)Nc2ccc(C)cc2)c1=O | ? | -2% | . | . | ? | .
CC1(C(=O)Nc2ccc3c(c2)OCCO3)CCN1C(=O)C1(c2ccc(Cl)cc2)CC1 (stereo not given) | ? | . | -3 | -3 | ? | -3
Cc1ccc(NC(=O)/C=C/c2ccc(Cl)cc2)c(Br)c1 | . | 1% | . | . | . | .
